From PubChem BioAssay (NCI)
About 83,000 compounds went through this panel and 20% of them were active in at least one assay; those are over-represented in the sample as a whole.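 A percent growth of 40 corresponds to 60% growth inhibition; 0 means no net growth; -100 means all cells died. Active threshold: below 10.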 Unmarked numbers belong to inactive results. The source made the active and inactive calls.

Key:
Assay in all cases: NCI-60 one-dose screen, 48 h (100 = growth as untreated, 0 = no growth, -100 = all killed)
Conditions in all cases: 10 µM
NCI-H23 lung = tested on: NCI-H23 lung
NCI-H226 lung = tested on: NCI-H226 lung
NCI-H322M lung = tested on: NCI-H322M lung
HOP-62 NSCLC = tested on: HOP-62 NSCLC
NCI-H460 lung = tested on: NCI-H460 lung
HOP-92 NSCLC = tested on: HOP-92 NSCLC
NCI-H522 lung = tested on: NCI-H522 lung
A549/ATCC NSCLC = tested on: A549/ATCC NSCLC
786-0 renal = tested on: 786-0 renal
COLO 205 colon = tested on: COLO 205 colon
DU-145 prostate = tested on: DU-145 prostate
K-562 leukemia = tested on: K-562 leukemia
MALME-3M melanoma = tested on: MALME-3M melanoma
MDA-MB-231 breast = tested on: MDA-MB-231 breast
RXF 393 renal = tested on: RXF 393 renal
SF-268 CNS = tested on: SF-268 CNS
SF-295 CNS = tested on: SF-295 CNS
SF-539 CNS = tested on: SF-539 CNS
UACC-257 melanoma = tested on: UACC-257 melanoma
M14 melanoma = tested on: M14 melanoma

| Compound | growth (NCI-H23 lung) | growth (NCI-H226 lung) | growth (NCI-H322M lung) | growth (HOP-62 NSCLC) | growth (NCI-H460 lung) | growth (HOP-92 NSCLC) | growth (NCI-H522 lung) | growth (A549/ATCC NSCLC) | growth (786-0 renal) | growth (COLO 205 colon) | growth (DU-145 prostate) | growth (K-562 leukemia) | growth (MALME-3M melanoma) | growth (MDA-MB-231 breast) | growth (RXF 393 renal) | growth (SF-268 CNS) | growth (SF-295 CNS) | growth (SF-539 CNS) | growth (UACC-257 melanoma) | growth (M14 melanoma) |
| --- | --- | --- | --- | --- | --- | --- | --- | --- | --- | --- | --- | --- | --- | --- | --- | --- | --- | --- | --- | --- |
| CN1CCN(c2ccc(C(=O)/C=C/c3cc(Br)ccc3F)cc2)CC1 | 49.4% | 61.6% | 93.3% | 77.1% | 67.2% | 31.6% | 66.4% | 28.5% | 27.1% | 34.8% | 44.8% | -35.5% (active) | 78.9% | 26.9% | 38.8% | 88.6% | 60.7% | 2.31% (active) | 73.8% | 52.1% |
| CO[C@H]1CSS[C@@H]1Cn1nc(-c2ccc(Oc3ccccc3)cc2)c2c(N)ncnc21 | 40.4% | 16.6% | 53.4% | 41.3% | 21.1% | 20.5% | -13% (active) | 22.1% | 45% | 36.1% | 38.3% | 7.28% (active) | -38.2% (active) | 9.69% (active) | 18.6% | 32.4% | 35.4% | 36.1% | -3.47% (active) | -93% (active) |
| Cc1ccc(NCC(=O)Nn2c(COc3ccccc3)nc3ccccc3c2=O)cc1 | 67.8% | 66.3% | 85.9% | 27.4% | 81.4% | 58.1% | 71.7% | 77.9% | 66.4% | 85% | 85.9% | 88.2% | 80.8% | 62% | 51.3% | 49.8% | 58% | 51.4% | 83.6% | 93.3% |
| CN1C(=O)/C(=C/c2nccs2)SC1=S | 80.8% | 87.2% | 83.7% | 111% | 91% | 92.4% | 77.7% | 98.5% | 105% | 119% | 91.2% | 66.8% | 82.1% | 87.5% | 103% | 104% | 93.2% | 95.4% | 85.4% | 87.2% |
| C=CC(=O)Nc1ccc(C(=O)/C=C/c2ccc(N(C)CCF)cc2)c(O)c1 | -26.7% (active) | -11% (active) | 25.6% | -27.5% (active) | -9.21% (active) | -3.32% (active) | -76.9% (active) | -60.7% (active) | -42.2% (active) | -69.1% (active) | -51.2% (active) | 9.77% (active) | -50.1% (active) | 17% | -82.4% (active) | -19.7% (active) | -4.58% (active) | -81.5% (active) | -61.6% (active) | -56.3% (active) |
| COc1ccc(N(C)c2cc(C#N)nc3ccccc23)cc1/C=C/C(=O)NO | -83.4% (active) | -39% (active) | 0.0682% (active) | -48% (active) | 0.587% (active) | -12.2% (active) | -75.4% (active) | 7.16% (active) | -9.47% (active) | -34.2% (active) | 16.7% | 4.1% (active) | -56.5% (active) | -73.5% (active) | -82.2% (active) | -30% (active) | -73.8% (active) | -89.6% (active) | -26.2% (active) | 2.45% (active) |
| Nc1nnc(-c2c[nH]c3ccc(F)cc23)c(-c2c[nH]c3ncccc23)n1 | 86.6% | 57.9% | 61.1% | 57.4% | 50.3% | 81.8% | 52.7% | 74% | 44% | 71.8% | 82% | 31.9% | 71.6% | 39.1% | 82.8% | 80.2% | 36.6% | 30% | 105% | 63.5% |
| CN1CCN(Cc2ccc(C(=O)Nc3cccc(Nc4ccc5cc(O)ccc5n4)c3)cc2C(F)(F)F)CC1 | -66% (active) | 26.5% | -28.9% (active) | -66.5% (active) | -74.6% (active) | -46.2% (active) | -68.8% (active) | -11.5% (active) | -47% (active) | -85.4% (active) | -16.1% (active) | -55.8% (active) | -88.7% (active) | -55% (active) | -87.8% (active) | -26% (active) | -96.9% (active) | -95.5% (active) | -79.1% (active) | -40.2% (active) |
| CC(=O)Nc1ccc(-n2cnc3cc(-c4ccc(O)cc4)ccc32)cc1C | 47.6% | 57% | 74.9% | 63.5% | 36.4% | 67.2% | -29.1% (active) | 47.5% | 55.7% | 93.9% | 60.8% | 41.2% | 58.9% | 49.3% | 43.4% | 53.1% | 52.8% | 41.5% | 61.2% | 42.3% |
| O=C(Nc1ccc(F)c(Cl)c1)c1cc(-c2ccc(F)cc2F)ccc1O | -46.9% (active) | -23.4% (active) | 2.57% (active) | -13% (active) | 0.118% (active) | -20.6% (active) | -15% (active) | 9.32% (active) | 9.93% (active) | 4.58% (active) | 13.3% | 6.16% (active) | -28.6% (active) | -24.5% (active) | -16.6% (active) | 4.5% (active) | -82.1% (active) | -7.23% (active) | -13.5% (active) | 20% |
| COc1cccc2nc(Nc3ccc(F)c(NC(=O)c4ccc(CN5CCN(C)CC5)c(C(F)(F)F)c4)c3)ccc12 | -17.8% (active) | 17% | 32.7% | -36.4% (active) | -68.8% (active) | -22.8% (active) | -60.9% (active) | 18.5% | -66.3% (active) | -78.7% (active) | 6.64% (active) | -70.8% (active) | -91.3% (active) | -37.8% (active) | -27.1% (active) | 22.2% | -84% (active) | -93.6% (active) | -66.5% (active) | -12% (active) |
| COc1ccc(-c2ccc(/C=N/NC(=O)c3[nH]c4ccc(Br)cc4c3-c3ccccc3)o2)cc1 | 50% | 44.1% | 70.4% | 47.2% | 16.8% | 85.9% | -44.1% (active) | 42.5% | 34.9% | 63.1% | 75.5% | 10.5% | 47% | 52.6% | 16.8% | 37.9% | 4.48% (active) | -14.1% (active) | 63.2% | 17% |
| CCOC(=O)C1NN(c2ccc(S(N)(=O)=O)cc2)c2nc3nc(-c4cccs4)cc(-c4cccs4)c3c(=O)n21 (stereo not given) | 96.6% | 5.85% (active) | 99.7% | 109% | 77.6% | 61.5% | 77.2% | 90.9% | 78.7% | 81.1% | 91.6% | 83.3% | 86.1% | 88.8% | 51.6% | 75% | 78.5% | 63.1% | 109% | 74% |
| O=C(N/N=C/c1ccc(-c2cccc([N+](=O)[O-])c2)o1)c1[nH]c2ccc(Br)cc2c1-c1ccccc1 | 17.6% | 16.2% | 54% | 38.7% | 9.61% (active) | 55.7% | -48.4% (active) | 0.801% (active) | 5.31% (active) | -65.4% (active) | 6.18% (active) | 4.74% (active) | 39% | 6.8% (active) | 26.4% | 36% | -15.3% (active) | -49.8% (active) | 41.9% | 10.4% |
| NS(=O)(=O)c1ccc(N=Nc2c(O)n(CC(=O)Nc3ccccc3Br)c3ccccc23)cc1 | 40% | 14.4% | 50.3% | 37.6% | 26.4% | 38.7% | 32.6% | 19.8% | 20.1% | 5.92% (active) | 34.7% | 27.2% | 26.5% | 11.2% | 27.6% | 86.6% | 25.8% | 5.32% (active) | 50% | 27.9% |
